Several values for one entry are separate records, joined by “and”; a condition that tells them apart may be missing. Equal values may be shown once. Inconclusive results are not listed. Some compounds were tested as several samples or in several runs, with calls that do not always agree. Activity calls are given as the source filed them. Unless noted, calls come from the whole dose curve; as a rule, active = well fitted curve in the direction sought with a large enough effect in the repeat runs; inconclusive = weak or mixed curves; inactive = no such curve, though single readings can be large; an effect the other way counts as inactive or inconclusive.

The target of assay [1] is Progesterone receptor (Homo sapiens) (UniProt P06401). Nature of the assay: qHTS assay to identify small molecule antagonists of the progesterone receptor (PR) signaling pathway (AID 1346795; active = well fitted inhibition curve with a large enough effect in the signal ratio in the repeat runs, not every such curve was filed as active; the % refers to the signal ratio; note: potency is the fitted concentration of half-maximal effect). An outline of the steps: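 Antagonist mode with agonist R5020 at 1 nM final and 16 hr incubation at 37C. Reporter was beta-lactamase driven by UAS in HEK293T (PR-UAS-bla), 2% charcoal-stripped serum; signal from LiveBLAzer FRET substrate, 2 hr at room temperature.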

Assay [2] is described as follows: qHTS assay to identify small molecule antagonists of the progesterone receptor (PR) signaling pathway - cell viability counter screen (AID 1346798). Note: series mostly up to about 92 µM; nearly all actives have a fitted effect of over 50% in size. In outline:
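Cytotoxicity read as CellTiter-Glo luminescence (30 min, room temperature) in the same wells as the beta-lactamase readout. HEK293T PR-UAS-bla cells in charcoal-stripped 2% FBS received compound and R5020, then 16 h at 37C, 5% CO2.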
For orientation: In qHTS, concentration-response curves come from the screen itself.

The nature of assay [3]: qHTS assay to identify small molecule agonists of the progesterone receptor (PR) signaling pathway - cell viability counter screen (AID 1346799; calls by dose curve; note: nearly all actives have a fitted effect of over 45% in size). An outline of the steps: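 Cytotoxicity measured by CellTiter-Glo luminescence (30 min, RT) in the same wells as the PR beta-lactamase agonist read. Those HEK293T cells had 16 h compound treatment at 37 C in 2% charcoal-stripped FBS medium.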

Assay [4] in a line: qHTS assay to identify small molecule antagonists of the TGF-beta/Smad signaling pathway - cell viability counter screen (AID 1346824). Note: nearly all actives have a fitted effect of over 50% in size. An outline of the steps:
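SBE-bla HEK 293T cells were plated overnight at 37 C, then given compounds in DMSO plus TGF-beta1 (added as 0.25 ng/mL solution) for 5 hr. After the bla read, CellTiter-Glo was added to the same wells and luminescence read after 30 min at room temperature.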

A short description of assay [5]: qHTS assay to identify small molecule agonists of the TGF-beta/Smad signaling pathway - cell viability counter screen (AID 1346829). Note: top concentration of the series differs between compounds; nearly all actives have a fitted effect of over 45% in size. In outline:
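After overnight seating at 37 C and 5% CO2, reporter cells got compounds for 5 hr and FRET substrate for 2 hr; cell viability then came from CellTiter-Glo luminescence.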

The nature of assay [6]: qHTS assay to identify small molecule agonists of the TGF-beta/Smad signaling pathway (AID 1346859; active = well fitted activation curve with a large enough effect in the signal ratio in the repeat runs, not every such curve was filed as active; the % refers to the signal ratio; note: series mostly up to about 77 µM). In outline:
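Fluorescence (ex 405 nm; em 460 and 530 nm) was read 2 h after LiveBLAzer FRET substrate at RT. The preceding compound treatment of overnight-plated SBE-bla HEK293T cells lasted 5 h at 37 C.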

Assay [7] has as its target Thyrotropin-releasing hormone receptor (Homo sapiens) (UniProt P34981). Nature of the assay: qHTS assay to identify small molecule antagonists of the thyrotropin-releasing hormone receptor (TRHR) signaling pathway (AID 1346877; active = well fitted inhibition curve with a large enough effect in the repeat runs, not every such curve was filed as active; note: series mostly up to about 51 µM). An outline of the steps:
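Calcium signal in dye-loaded TRHR/HEK293 cells; compounds added 5 min before TRH (1 nM final); fluorescence monitored 3 min at 1 s steps.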

Assay [8] shares this target. Nature of the assay: qHTS assay to identify small molecule agonists of the thyrotropin-releasing hormone receptor (TRHR) signaling pathway (AID 1346891; calls by dose curve; note: series mostly up to about 58 µM). An outline of the steps: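 Agonist-mode intracellular calcium readout: kinetic fluorescence over 3 min at 1 s intervals after compound addition to TRHR-HEK293 cells (18 h seeded, 2 h dye-loaded at 37 C). Fifteen concentrations, triplicates.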

Assay [9] is described as follows: Human pregnane X receptor (PXR) small molecule agonists, qHTS cell viability counter screen (AID 1346977). Note: nearly all actives have a fitted effect of over 50% in size. An outline of the steps: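 Same-well viability read: CellTiter-Fluor added after 23 hr compound exposure, fluorescence measured 1 hr later. Cells were PXR-Luc HepG2 seeded at 2,000/well in 5% charcoal-stripped FBS medium, rested 5 hr before dosing at 37 C.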

A short description of assay [10]: Caspase-3/7 induction in HepG2 cells by small molecules, qHTS assay (AID 1346978). Note: nearly all actives have a fitted effect of over 15% in size. An outline of the steps: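 Wild-type HepG2 cells (2,000/well) were settled 5 h at 37 C, 5% CO2, then exposed to compounds in DMSO for 17 h. Caspase-3/7 activity was read by luminescence 30 min after adding Caspase-Glo 3/7 reagent at room temperature.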
The nature of assay [11]: Caspase-3/7 induction in CHO-K1 cells by small molecules, qHTS cell viability counter screen (AID 1346979). Note: nearly all actives have a fitted effect of over 35% in size. In outline: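 Cytotoxicity counter screen: CellTiter-Fluor added to compound-treated wild-type CHO-K1 cells at 16 h (37C, 5% CO2), fluorescence measured 1 h later; same wells as caspase-3/7 measurement.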
The nature of assay [12]: Caspase-3/7 induction in CHO-K1 cells by small molecules, qHTS assay (AID 1346980). Note: nearly all actives have a fitted effect of over 15% in size. In outline:
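Wild-type cells were seeded at 1,500 per well and settled 5 hr at 37 C, 5% CO2, then exposed to DMSO-dissolved compounds for 17 hr. Caspase-Glo 3/7 reagent was added, and luminescence was read after 30min at room temperature.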

Assay [13] is described as follows: Caspase-3/7 induction in HepG2 cells by small molecules, qHTS cell viability counter screen (AID 1346981). Note: series mostly up to about 92 µM; nearly all actives have a fitted effect of over 30% in size. In outline: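 After a 5-hr attachment period at 37 C and 5% CO2, wild-type HepG2 cells received compounds in DMSO. Sixteen hours later CellTiter-Fluor was dispensed and the fluorescent signal quantified after a further hour.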
The target of assay [14] is Nuclear receptor subfamily 1 group I member 2 (Homo sapiens) (UniProt O75469). Nature of the assay: Human pregnane X receptor (PXR) small molecule agonists, qHTS assay (AID 1346982). Note: nearly all actives have a fitted effect of over 35% in size. Note: potency is the fitted concentration of half-maximal effect. In outline: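 Tox21 qHTS; PXR-Luc HepG2; compounds pinned from DMSO; 24 hr, 37 C; ONE-Glo luciferase detection, 30 min room temperature.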
For assay [15], the target named is Nuclear receptor subfamily 1 group I member 2 (Rattus norvegicus) (UniProt Q9R1A7). Nature of the assay: Rat pregnane X receptor (rPXR) activation by small molecules, qHTS assay (AID 1346983). Note: nearly all actives have a fitted effect of over 20% in size. Particulars: rPXR luciferase reporter cells, One-Glo luminescence, 24 h; stronger effect = higher value. An outline of the steps:
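Cell-based rPXR luciferase reporter assay, 2,000 cells per well, rested 5hr at 37 C before compound addition in DMSO, then 24 hr at 37 C. One-Glo reagent was added and luminescence read after 30 min at room temperature.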

The target in assay [16] is Nuclear receptor subfamily 1 group I member 2 (Homo sapiens) (UniProt O75469). Nature of the assay: CYP3A4 induction through human pregnane X receptor (PXR) by small molecules, qHTS assay (AID 1346984). Note: nearly all actives have a fitted effect of over 40% in size. In outline: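 Cells (DPX-2; HepG2 with PXR element plus CYP3A4-promoter luciferase) settled 5hr, then were treated 24hr at 37C. A 3hr, 3uM-final Luciferin-IPA step preceded luminescence measurement with One-Glo.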

Assay [17] has the same target. Nature of the assay: Human pregnane X receptor (PXR) activation by small molecules, qHTS assay (AID 1346985). Note: nearly all actives have a fitted effect of over 40% in size. Note: potency is the fitted concentration of half-maximal effect. An outline of the steps: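 DPX-2 cells (HepG2 co-transfected with a PXR response element and a CYP3A4-promoter luciferase construct) were seeded at 2,000 per well, rested 5 hr at 37C, then exposed to DMSO-dissolved compounds for 24 hr. Activation was read as luciferase luminescence.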

The target of assay [18] is Cytochrome P450 2D6 (Homo sapiens) (UniProt P10635). Nature of the assay: Cytochrome P450 Family 2 Subfamily D Member 6 (CYP2D6) small molecule antagonists: luciferase reporter qHTS assay (AID 1671196). Note: nearly all actives have a fitted effect of over 50% in size. Note: potency is the fitted concentration of half-maximal effect. In outline:
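Room-temperature luminescent CYP2D6 activity assay: compound preincubated 10 min with enzyme–substrate mix, NADPH-initiated reaction 1 h, detection reagent 20 min before reading.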

Assay [19] concerns the target Cytochrome P450 2C19 (Homo sapiens) (UniProt P33261). Nature of the assay: Cytochrome P450 Family 2 Subfamily C Member 19 (CYP2C19) small molecule antagonists: luciferase reporter qHTS assay (AID 1671197). Note: nearly all actives have a fitted effect of over 65% in size. Note: potency is the fitted concentration of half-maximal effect. An outline of the steps:
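Inhibition of CYP2C19 was scored from loss of luminescence in a P450-Glo proluciferin substrate assay, NADPH-started and run 1 h at 37C, with ketoconazole as positive control.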
Background: Reporter assays use an easily measured gene product as a stand-in for the process of interest.

Assay [20] concerns the target Cytochrome P450 2C9 (Homo sapiens) (UniProt P11712). Nature of the assay: Cytochrome P450 Family 2 Subfamily C Member 9 (CYP2C9) small molecule antagonists: luciferase reporter qHTS assay (AID 1671198). Note: nearly all actives have a fitted effect of over 50% in size. Note: potency is the fitted concentration of half-maximal effect. An outline of the steps:
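CYP2C9 activity was measured with a P450-Glo proluciferin substrate. Enzyme–substrate mix was held with compound for 10 min at room temperature, then NADPH regeneration solution was added for 1 h at 37C. Luciferin product was read as luminescence.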
% is set by controls: 0 for no effect and ±100 for the full control effect.

Sequence of Nuclear receptor subfamily 1 group I member 2 (Rattus norvegicus) (Q9R1A7 whole entry, looked up): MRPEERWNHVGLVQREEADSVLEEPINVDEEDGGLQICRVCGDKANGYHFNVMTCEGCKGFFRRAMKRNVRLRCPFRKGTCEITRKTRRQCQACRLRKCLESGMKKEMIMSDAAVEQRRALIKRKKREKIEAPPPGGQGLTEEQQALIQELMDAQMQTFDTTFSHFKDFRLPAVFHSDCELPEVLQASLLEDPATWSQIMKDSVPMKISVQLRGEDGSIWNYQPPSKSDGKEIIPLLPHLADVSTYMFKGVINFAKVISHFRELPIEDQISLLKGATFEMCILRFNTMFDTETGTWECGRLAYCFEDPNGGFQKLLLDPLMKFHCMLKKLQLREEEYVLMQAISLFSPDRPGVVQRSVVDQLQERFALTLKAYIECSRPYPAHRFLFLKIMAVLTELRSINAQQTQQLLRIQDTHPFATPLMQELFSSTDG
Sequence of Cytochrome P450 2C9 (Homo sapiens) (P11712 whole entry, looked up): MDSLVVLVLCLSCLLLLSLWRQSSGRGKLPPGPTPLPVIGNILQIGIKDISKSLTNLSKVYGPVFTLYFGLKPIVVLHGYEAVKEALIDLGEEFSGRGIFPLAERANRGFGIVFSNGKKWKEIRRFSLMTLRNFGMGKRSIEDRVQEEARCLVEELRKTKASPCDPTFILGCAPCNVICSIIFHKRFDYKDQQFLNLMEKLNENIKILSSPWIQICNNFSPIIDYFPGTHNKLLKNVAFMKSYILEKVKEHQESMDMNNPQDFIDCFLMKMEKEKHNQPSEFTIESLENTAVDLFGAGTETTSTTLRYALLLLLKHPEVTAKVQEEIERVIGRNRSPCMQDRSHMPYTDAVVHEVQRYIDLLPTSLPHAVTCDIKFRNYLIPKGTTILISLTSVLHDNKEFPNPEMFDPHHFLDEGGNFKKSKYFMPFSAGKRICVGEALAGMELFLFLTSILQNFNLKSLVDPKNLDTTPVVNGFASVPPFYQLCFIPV
Sequence of Cytochrome P450 2D6 (Homo sapiens) (P10635 whole entry, looked up): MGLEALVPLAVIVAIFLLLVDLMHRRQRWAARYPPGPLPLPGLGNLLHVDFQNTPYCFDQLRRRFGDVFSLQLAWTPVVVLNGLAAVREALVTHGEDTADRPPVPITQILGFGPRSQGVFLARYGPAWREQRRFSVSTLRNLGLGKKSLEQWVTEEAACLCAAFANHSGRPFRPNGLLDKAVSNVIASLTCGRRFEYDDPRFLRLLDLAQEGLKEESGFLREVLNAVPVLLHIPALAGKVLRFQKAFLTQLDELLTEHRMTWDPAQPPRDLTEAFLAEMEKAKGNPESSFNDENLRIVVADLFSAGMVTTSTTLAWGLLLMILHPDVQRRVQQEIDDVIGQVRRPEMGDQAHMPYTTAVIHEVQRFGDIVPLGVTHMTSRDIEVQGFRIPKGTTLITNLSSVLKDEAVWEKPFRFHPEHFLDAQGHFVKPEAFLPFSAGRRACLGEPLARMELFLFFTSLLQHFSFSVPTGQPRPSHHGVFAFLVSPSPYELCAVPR
Sequence of Progesterone receptor (Homo sapiens) (P06401 whole entry, looked up): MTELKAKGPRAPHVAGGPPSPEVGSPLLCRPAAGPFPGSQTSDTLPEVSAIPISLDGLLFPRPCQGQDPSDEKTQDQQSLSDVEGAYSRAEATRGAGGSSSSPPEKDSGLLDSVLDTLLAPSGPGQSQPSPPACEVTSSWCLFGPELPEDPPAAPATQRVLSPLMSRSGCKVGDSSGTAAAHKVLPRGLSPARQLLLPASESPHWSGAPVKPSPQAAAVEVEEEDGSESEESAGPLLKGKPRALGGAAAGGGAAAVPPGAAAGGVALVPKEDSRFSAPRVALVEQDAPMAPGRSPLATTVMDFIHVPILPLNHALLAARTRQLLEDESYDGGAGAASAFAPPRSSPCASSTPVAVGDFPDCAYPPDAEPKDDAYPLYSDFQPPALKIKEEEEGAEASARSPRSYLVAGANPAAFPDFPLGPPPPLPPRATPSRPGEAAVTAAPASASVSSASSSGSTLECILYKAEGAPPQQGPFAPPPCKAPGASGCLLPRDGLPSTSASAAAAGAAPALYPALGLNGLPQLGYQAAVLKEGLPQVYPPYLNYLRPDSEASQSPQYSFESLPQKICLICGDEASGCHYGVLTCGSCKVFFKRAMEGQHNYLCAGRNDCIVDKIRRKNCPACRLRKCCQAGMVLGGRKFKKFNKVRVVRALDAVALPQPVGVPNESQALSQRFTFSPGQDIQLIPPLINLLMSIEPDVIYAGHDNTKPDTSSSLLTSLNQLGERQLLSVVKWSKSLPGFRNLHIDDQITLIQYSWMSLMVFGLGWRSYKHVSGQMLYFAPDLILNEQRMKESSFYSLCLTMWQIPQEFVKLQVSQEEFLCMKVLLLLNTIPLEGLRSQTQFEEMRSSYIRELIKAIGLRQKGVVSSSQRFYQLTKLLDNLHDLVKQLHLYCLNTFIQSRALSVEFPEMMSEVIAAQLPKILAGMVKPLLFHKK
Sequence of Nuclear receptor subfamily 1 group I member 2 (Homo sapiens) (O75469 whole entry, looked up): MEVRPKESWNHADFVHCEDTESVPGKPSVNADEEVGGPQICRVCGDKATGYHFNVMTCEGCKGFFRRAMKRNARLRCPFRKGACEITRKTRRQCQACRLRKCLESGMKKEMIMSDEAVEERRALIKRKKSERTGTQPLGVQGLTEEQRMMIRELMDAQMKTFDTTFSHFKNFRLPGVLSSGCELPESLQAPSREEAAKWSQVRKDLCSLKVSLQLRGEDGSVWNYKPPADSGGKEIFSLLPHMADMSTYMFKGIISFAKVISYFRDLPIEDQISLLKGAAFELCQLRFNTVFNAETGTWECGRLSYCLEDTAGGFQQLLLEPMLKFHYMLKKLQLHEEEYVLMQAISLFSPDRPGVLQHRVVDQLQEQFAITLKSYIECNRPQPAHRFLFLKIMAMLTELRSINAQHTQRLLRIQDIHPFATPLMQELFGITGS
Sequence of Thyrotropin-releasing hormone receptor (Homo sapiens) (P34981 whole entry, looked up): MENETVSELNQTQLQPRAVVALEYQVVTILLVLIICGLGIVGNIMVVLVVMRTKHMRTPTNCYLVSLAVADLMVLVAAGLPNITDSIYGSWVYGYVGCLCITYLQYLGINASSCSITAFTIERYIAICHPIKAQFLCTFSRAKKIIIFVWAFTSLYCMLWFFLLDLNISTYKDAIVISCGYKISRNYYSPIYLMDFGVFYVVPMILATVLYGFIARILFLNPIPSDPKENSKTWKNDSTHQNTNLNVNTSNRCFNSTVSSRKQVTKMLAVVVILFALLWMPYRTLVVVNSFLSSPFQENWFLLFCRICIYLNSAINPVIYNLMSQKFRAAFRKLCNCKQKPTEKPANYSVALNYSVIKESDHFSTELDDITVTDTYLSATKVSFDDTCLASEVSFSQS
Sequence of Cytochrome P450 2C19 (Homo sapiens) (P33261 whole entry, looked up): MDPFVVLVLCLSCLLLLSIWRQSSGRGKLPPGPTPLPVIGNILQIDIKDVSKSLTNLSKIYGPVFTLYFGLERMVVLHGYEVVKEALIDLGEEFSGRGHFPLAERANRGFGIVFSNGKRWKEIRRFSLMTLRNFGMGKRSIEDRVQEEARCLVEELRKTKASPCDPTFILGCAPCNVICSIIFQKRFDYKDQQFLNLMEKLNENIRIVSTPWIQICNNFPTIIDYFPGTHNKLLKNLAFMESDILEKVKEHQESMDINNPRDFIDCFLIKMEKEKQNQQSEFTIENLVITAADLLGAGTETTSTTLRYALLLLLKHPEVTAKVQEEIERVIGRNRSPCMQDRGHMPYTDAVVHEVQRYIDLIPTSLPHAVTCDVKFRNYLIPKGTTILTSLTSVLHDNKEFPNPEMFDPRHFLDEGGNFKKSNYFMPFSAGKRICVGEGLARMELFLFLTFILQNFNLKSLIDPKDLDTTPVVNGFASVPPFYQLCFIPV

Regarding `CCOc1ccccc1C(N)=O`, the Potency entry in [1] was “inactive and 26.6 µM (active)”; in [19], 20 µM (active) and inactive. Also, the Potency entry in assay [2], in assay [3], in assay [4], in assay [5], in assay [7] and in assay [8] was “inactive” in each case. In addition, the Potency entry in assay [9], in assay [10], in assay [11], in [12], in assay [13] and in assay [14] was “inactive” each time. The Potency result in assay [16], in [17], in [18] and in [20] was “inactive” each time. Also, in [6], the compound was classed as inactive. Also, the max activation in [15] was -0.87% (inactive).

Turning to `C/C=C/c1ccc(OCC)c(O)c1`, the Potency result in assay [1], in assay [2], in [3], in assay [4], in assay [5] and in assay [7] was “inactive” each time. Besides, the Potency result in assay [8], in assay [9], in assay [10], in assay [11], in assay [12] and in [13] was “inactive” each time. The Potency result in [14] and in assay [18] was “inactive” each time. Moreover, in assay [6], the compound was classed as inactive. Besides, the Potency was 20 µM (active) and 25.2 µM (active) in assay [19]; 35.6 µM (active) and 28.3 µM (active) in assay [20].

Consider `CC(=O)N[C@@H](CS)C(=O)O`, for which the Potency result in assay [1], in assay [2], in [3], in [4], in assay [5] and in [10] was “inactive” throughout. For the same compound, the Potency result in assay [11], in assay [12], in assay [13], in assay [14], in assay [16] and in assay [17] was “inactive” throughout. For the same compound, the Potency result in assay [18] and in [20] was “inactive” each time. In addition, in assay [6], the call was inactive. In addition, the max activation in [15] is -0.291% (inactive). In assay [19], the Potency is 56.3 µM (active) and inactive.

As to `CCN(CC)C(=O)Nc1ccc(OCC(O)CNC(C)(C)C)c(C(C)=O)c1` (stereo unspecified), the Potency result in assay [1], in assay [2], in assay [3], in [4], in assay [5] and in assay [7] was “inactive” in each case. Moreover, the Potency result in [8], in [10], in [12], in assay [13], in assay [14] and in [16] was “inactive” in each case. The Potency entry in [17], in [19] and in assay [20] was “inactive” each time. Moreover, in assay [6], the call was inactive. Also, the max activation in assay [15] was 1.62% (inactive).

Turning to `NNCCc1ccccc1`, the Potency entry in assay [1], in assay [3], in assay [4], in assay [5], in [7] and in assay [8] was “inactive” in each case. The Potency entry in assay [9], in [10], in [11], in assay [12], in assay [13] and in assay [16] was “inactive” throughout. Further, the compound was called inactive in [6]. Besides, the Potency in assay [14] was 27.4 µM (active) and 26.6 µM (active); in assay [17] it was 12.6 µM (active); in assay [18], 2.25 µM (active) and 12.3 µM (active); in assay [19], 6.35 µM (active) and 13.8 µM (active); in assay [20], 25.3 µM (active) and 17.4 µM (active).

For the compound `CC(COc1ccccc1)N(CCCl)Cc1ccccc1` (stereo unspecified), the Potency was 30.6 µM (active) and 26.6 µM (active) in [1]; 570 nM (active) and 448 nM (active) and 692 nM (active) in assay [18]; 2.27 µM (active) and 2.24 µM (active) and 3.47 µM (active) in [19]; 28.6 µM (active) and 22.4 µM (active) and 12.3 µM (active) in assay [20]. Further, the Potency entry in [2], in [3], in assay [5], in assay [9], in [10] and in assay [12] was “inactive” throughout. The Potency result in [13] was “inactive”. In assay [6], the compound was classed as inactive.

The values above are taken from PubChem BioAssay (Tox21).
